Records with an inconclusive call do not appear. Unmarked numbers belong to inactive results. The source made the active and inactive calls. Calls come from the whole dose curve; as a rule, active = well fitted curve in the direction sought with a large enough effect; inconclusive = small, poorly fitted or top-dose-only effect, or another doubt; inactive = no such curve, though single readings can be large; an effect the other way counts as inactive or inconclusive.

Experiment [1] deals with ATP-dependent 6-phosphofructokinase (Trypanosoma brucei brucei) (UniProt O15648). Briefly: qHTS Assay to Find Inhibitors of T. brucei phosphofructokinase: hit validation (AID 492961).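 Note: luminescence reports ADP formed as PFK phosphorylates fructose-6-phosphate with ATP; % is set by controls: 0 for no effect and ±100 for the full control effect.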 The procedure, abridged: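 Percent activity derived from corrected luminescence, normalized between 0x and 1x enzyme controls, then fitted to concentration-response curves. Conditions: 1.25 nM PFK, 0.1 mM ATP, 0.5 mM F6P, 45 min RT.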
Chain of ATP-dependent 6-phosphofructokinase (Trypanosoma brucei brucei) (O15648 whole entry, looked up): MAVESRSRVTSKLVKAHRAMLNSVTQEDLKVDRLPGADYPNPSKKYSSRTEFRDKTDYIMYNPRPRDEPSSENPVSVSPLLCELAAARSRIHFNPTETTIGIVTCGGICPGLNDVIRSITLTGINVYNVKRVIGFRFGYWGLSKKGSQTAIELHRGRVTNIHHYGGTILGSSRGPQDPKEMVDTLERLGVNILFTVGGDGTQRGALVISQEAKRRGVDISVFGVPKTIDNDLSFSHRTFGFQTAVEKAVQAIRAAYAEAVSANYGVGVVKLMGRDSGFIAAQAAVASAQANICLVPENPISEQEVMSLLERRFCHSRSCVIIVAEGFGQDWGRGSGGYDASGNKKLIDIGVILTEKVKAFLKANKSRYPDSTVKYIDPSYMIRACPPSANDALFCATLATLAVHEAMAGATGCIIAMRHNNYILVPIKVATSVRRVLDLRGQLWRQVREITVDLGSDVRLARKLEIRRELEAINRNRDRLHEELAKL

Experiment [2] has as its target Luciferin 4-monooxygenase (Photinus pyralis) (UniProt P08659). The experiment is described as follows: Biochemical firefly luciferase enzyme assay for NPC (AID 624030).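 Note: purified P. pyralis luciferase at 10 nM with luciferin and ATP substrate; 0% = DMSO and -100% = full luciferase inhibition by PTC124 control; nearly all actives have a fitted effect of over 70% in size.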 In outline: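 Counter-screen for direct inhibition of the luciferase enzyme by approved-drug library compounds, run at 10 nM enzyme in 50 mM Tris acetate (final). Luminescence was read within 5 min of enzyme-buffer addition and normalized to PTC124 versus DMSO (0%).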

The nature of experiment [3]: qHTS profiling for inhibitors of Plasmodium falciparum proliferation (AID 504749).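 For activity, negative = inhibition: 0% = DMSO vehicle and full inhibition = artemisinin control.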 For all read-outs here: nearly all actives have a fitted effect of over 60% in size. Note: potency is the fitted concentration of half-maximal effect. As to conditions: P. falciparum in erythrocytes, SYBR Green DNA, 72 h; for activity, negative = inhibition: at 28.7 µM (top of the series). In outline: (§1)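 Fluorescence of SYBR Green-bound parasite DNA, read at 485/535 nm, served as the growth measure. Infected erythrocytes were cultured with compound 72 h; artemisinin (0.29 uM) and DMSO wells defined the normalization range.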
(Quantitative high-throughput screening tests each substance at several concentrations.)

In another experiment the test system is CP185. Described as above. The settings on record: P. falciparum in erythrocytes, SYBR Green DNA, 72 h; series mostly up to 28.7 µM. In outline:
as §1

Another experiment has as its system CP238. The experiment is described as above. As to conditions: P. falciparum in erythrocytes, SYBR Green DNA, 72 h; series mostly up to 28.7 µM. The procedure, abridged:
as §1

Another experiment deals with CP252. The experiment is described as above. As to conditions: P. falciparum in erythrocytes, SYBR Green DNA, 72 h; series mostly up to 28.7 µM. In outline: as §1
Another experiment relates to CP262. Described as above. The settings on record: P. falciparum in erythrocytes, SYBR Green DNA, 72 h; series mostly up to 28.7 µM. In outline: as §1
In another experiment the test system is CP265. The description is as above. As to conditions: P. falciparum in erythrocytes, SYBR Green DNA, 72 h; series mostly up to 28.7 µM. In outline: as §1
Another experiment relates to CP286. The experiment is described as above. The settings on record: P. falciparum in erythrocytes, SYBR Green DNA, 72 h; series mostly up to 28.7 µM. In outline: as §1
The next experiment has as its system CP315. Described as above. The settings on record: P. falciparum in erythrocytes, SYBR Green DNA, 72 h; series mostly up to 28.7 µM. In outline:
as §1

In another experiment the test system is DFO2036. The description is as above. As to conditions: P. falciparum in erythrocytes, SYBR Green DNA, 72 h; series mostly up to 28.7 µM. The procedure, abridged:
as §1

For a further experiment, the system named is Dd2. The experiment is described as above. The settings on record: P. falciparum in erythrocytes, SYBR Green DNA, 72 h; series mostly up to 28.7 µM. In outline: as §1
A further experiment deals with ECU. The description is as above. As to conditions: P. falciparum in erythrocytes, SYBR Green DNA, 72 h; series mostly up to 28.7 µM. The procedure, abridged: as §1
The test system of a further experiment is FAB9. Described as above. The settings on record: P. falciparum in erythrocytes, SYBR Green DNA, 72 h; series mostly up to 28.7 µM. The procedure, abridged:
as §1

The next experiment concerns JCK. Described as above. The settings on record: P. falciparum in erythrocytes, SYBR Green DNA, 72 h; series mostly up to 28.7 µM. The procedure, abridged:
as §1

In another experiment the test system is N140. The experiment is described as above. The settings on record: P. falciparum in erythrocytes, SYBR Green DNA, 72 h; series mostly up to 28.7 µM. In outline: as §1
The next experiment concerns CP192. Described as above. The settings on record: P. falciparum in erythrocytes, SYBR Green DNA, 72 h; series mostly up to 28.7 µM. In outline:
as §1

The next experiment has as its system CP211. The description is as above. As to conditions: P. falciparum in erythrocytes, SYBR Green DNA, 72 h; series mostly up to 28.7 µM. The procedure, abridged:
as §1

The test system of the next experiment is CP269. Described as above. As to conditions: P. falciparum in erythrocytes, SYBR Green DNA, 72 h; series mostly up to 28.7 µM. In outline: as §1
The next experiment relates to CP329. The experiment is described as above. The settings on record: P. falciparum in erythrocytes, SYBR Green DNA, 72 h; series mostly up to 28.7 µM. In outline:
as §1

Chain of Luciferin 4-monooxygenase (Photinus pyralis) (P08659 whole entry, looked up): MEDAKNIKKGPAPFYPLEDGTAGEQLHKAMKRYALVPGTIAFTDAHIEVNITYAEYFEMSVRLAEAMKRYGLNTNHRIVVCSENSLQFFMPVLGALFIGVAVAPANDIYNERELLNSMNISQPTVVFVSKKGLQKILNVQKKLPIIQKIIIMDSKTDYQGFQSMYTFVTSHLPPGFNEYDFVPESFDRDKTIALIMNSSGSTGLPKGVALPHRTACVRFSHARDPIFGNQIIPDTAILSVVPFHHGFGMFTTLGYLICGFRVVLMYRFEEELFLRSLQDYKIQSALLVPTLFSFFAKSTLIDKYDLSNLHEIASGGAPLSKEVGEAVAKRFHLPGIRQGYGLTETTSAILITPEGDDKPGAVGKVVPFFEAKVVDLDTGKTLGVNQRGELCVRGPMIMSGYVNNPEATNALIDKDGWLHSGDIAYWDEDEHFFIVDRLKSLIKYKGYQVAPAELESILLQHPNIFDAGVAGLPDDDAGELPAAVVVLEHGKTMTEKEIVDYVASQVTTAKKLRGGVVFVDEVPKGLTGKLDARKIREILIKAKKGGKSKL

On to `C[C@]12CC[C@@H]3c4ccc(O)cc4C[C@@H](CCCCCCCCCS(=O)CCCC(F)(F)C(F)(F)F)C3[C@@H]1CC[C@@H]2O` (stereo partly specified), for which the Potency entry (in experiment [1]; in experiment [2]; in the experiment with CP262; with CP315) was “inactive” each time. In addition, the Potency in experiment [3] (parasite line A) was 11.2 µM (active); in [3] (parasite line B) it was 10 µM (active); in the experiment on CP185 it was 8.91 µM (active); in the experiment on CP238 it was 7.94 µM (active); in the experiment with CP252 it was 8.91 µM (active); in the experiment on CP265, 11.2 µM (active). In addition, the Potency with CP286 was 11.2 µM (active); in the experiment with DFO2036, 11.2 µM (active); with Dd2 it was 7.08 µM (active); in the experiment on ECU, 3.55 µM (active); with FAB9 it was 8.91 µM (active); in the experiment on JCK, 17.8 µM (active). Further, the Potency in the experiment with N140 was 2.24 µM (active).

On to `CC(=O)C1(O)Cc2c(O)c3c(c(O)c2C(OC2CC(N)C(O)C(C)O2)C1)C(=O)c1c(O)cccc1C3=O` (stereo unspecified), for which, in [1], the Potency result was “inactive”. Besides, the Potency was 5.01 µM (active) in experiment [3] (parasite line A); 11.2 µM (active) in experiment [3] (parasite line B); 7.94 µM (active) in the experiment with CP185; 10.7 µM (active) in the experiment with CP192; 9.53 µM (active) with CP211; 8.91 µM (active) in the experiment on CP238. Further, the Potency in the experiment with CP252 is 8.91 µM (active); with CP262 it was 12 µM (active); in the experiment with CP265, 10 µM (active); in the experiment on CP269, 15.1 µM (active); with CP286, 3.16 µM (active); in the experiment with CP329, 12 µM (active). The Potency in the experiment with DFO2036 was 7.94 µM (active); in the experiment on Dd2 it was 4.47 µM (active); in the experiment on ECU, 8.91 µM (active); in the experiment with FAB9, 11.2 µM (active); in the experiment with JCK it was 12.6 µM (active); in the experiment on N140, 7.08 µM (active).

As to `C[C@]12C=CC(=O)N[C@@H]1CC[C@@H]1C2CC[C@]2(C)C(C(=O)Nc3cc(C(F)(F)F)ccc3C(F)(F)F)CC[C@@H]12` (stereo partly specified), the Potency entry (in [1]; in [2]; in the experiment on CP185; in the experiment with CP192; in the experiment with CP211; in the experiment on CP238) was “inactive” throughout. Moreover, the Potency entry in the experiment with CP252, with CP262, with CP265, with CP269, with CP329 and with DFO2036 was “inactive” each time. The Potency entry in the experiment with Dd2, in the experiment with ECU and with N140 was “inactive” each time. The activity, negative = inhibition in [3] (parasite line A) is -5.45%. The Potency in experiment [3] (parasite line B) is 11.2 µM (active); with CP286 it was 6.31 µM (active).

As for `CC(C)C(=O)OCC(=O)[C@@]12OC(C3CCCCC3)O[C@@H]1CC1C3CCC4=CC(=O)C=C[C@]4(C)C3[C@@H](O)C[C@@]12C` (stereo partly specified), the Potency entry in experiment [1] and in experiment [2] was “inactive” throughout. Besides, the Potency was 0.794 µM (active) in experiment [3] (parasite line A); 0.562 µM (active) in experiment [3] (parasite line B); 0.794 µM (active) in the experiment with CP185; 1.35 µM (active) with CP211; 1 µM (active) with CP238; 1 µM (active) in the experiment on CP252. Also, the Potency is 1 µM (active) in the experiment on CP265; 0.794 µM (active) in the experiment on CP286; 0.501 µM (active) with DFO2036; 1.41 µM (active) in the experiment with Dd2; 1.12 µM (active) in the experiment with ECU; 2 µM (active) in the experiment with FAB9. The Potency with JCK was 2.51 µM (active); with N140 it was 0.794 µM (active).

`CC1(C)CC1C(=O)N/C(=C/CCCCSCC(N)C(=O)O)C(=O)O` (stereo unspecified): the Potency result (in [1]; in experiment [2]; in the experiment on CP185; in the experiment with CP192; in the experiment with CP211; with CP238) was “inactive” throughout. The Potency entry with CP252, in the experiment with CP262, in the experiment on CP265, in the experiment on CP269, in the experiment on CP286 and in the experiment with CP315 was “inactive” each time. Besides, the Potency result in the experiment on CP329, with DFO2036, in the experiment with Dd2, with ECU, in the experiment on FAB9 and in the experiment with JCK was “inactive” throughout. In addition, the Potency result in the experiment on N140 was “inactive”. For the same compound, the activity, negative = inhibition in experiment [3] (parasite line A) was 9.99%; in [3] (parasite line B), -1.88%.

Take `CCC(C(=O)C(C)C(O)C(C)CCc1ccc(C)c(O)c1C(=O)O)C1OC(CC)(C2CC[C@@](O)(CC)C(C)O2)CC1C` (stereo partly specified): the Potency result in experiment [1] and in [2] was “inactive” throughout. Besides, the Potency in [3] (parasite line A) is 0.794 µM (active); in experiment [3] (parasite line B), 1.12 µM (active); with CP185 it was 1.12 µM (active); in the experiment with CP211, 0.536 µM (active); in the experiment with CP238 it was 1 µM (active); with CP252 it was 0.794 µM (active). Also, the Potency is 0.953 µM (active) in the experiment with CP262; 0.891 µM (active) with CP265; 0.757 µM (active) in the experiment on CP269; 0.631 µM (active) in the experiment on CP286; 0.849 µM (active) in the experiment on CP315; 0.757 µM (active) in the experiment with CP329. Further, the Potency with DFO2036 is 1 µM (active); in the experiment with Dd2, 0.794 µM (active); with ECU, 0.708 µM (active); in the experiment with FAB9, 2 µM (active); with JCK it was 8.91 µM (active); in the experiment with N140, 0.562 µM (active).

The values above are taken from PubChem BioAssay (NCATS).
